Of roughly 7,900 targets only a part is listed; those with a hit were picked by preference. About 0.6% of all pairs of compound and target were hits. Unmarked numbers belong to inactive results.
How the values were obtained:
Experiment in all cases: log2 fold change, soluble protein after heating vs DMSO (PISA); higher = thermal stabilisation; K562 cells, 10 uM, 30 min; active = over 0.2 and 3.5 SD of the protein, either way, in both replicates (recomputed)
erlotinib = compound: C#Cc1cccc(Nc2ncnc3cc(OCCOC)c(OCCOC)cc23)c1 [erlotinib]
Summary of the method: (§1)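 Thermal stability values are relative to control samples and come from duplicates. They are expressed as log2 fold changes. For measurement, K562 cells (2×10^6 cells/mL) received 10 μM compound for 30 min, and aliquots were heated for 3 min over 48°C-58°C, pooled, and extracted at 4°C in PBS with 0.5% NP-40. Soluble protein, the supernatant after 21,000xg for 90 min, was quantified by TMTpro 16plex LC-MS/MS with equalised channel sums.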

[1] = compound: C/C(=N\NC(=O)C1=CC(=CC=C1)S(=O)(=O)N2CCOCC2)/C3=C(C=CC(=C3)Cl)O
Summary of the method: as §1

[2] = compound: C1=CC(=C(C=C1Cl)C2=NC3=NC=CN=C3C(=N2)NC4=CC=NC=C4)F
Summary of the method: as §1

[3] = compound: C1=CC(=CC=C1C2=NC3=C(N2)C=C(C=C3)C(=O)N)OC4=CC=C(C=C4)Cl
Summary of the method: as §1

[4] = compound: C1=CC2=C(C=CC(=C2)/C=C\3/C(=O)NC(=NCC4=CC=CS4)S3)N=C1
Summary of the method: as §1

[5] = compound: C1=CC2=NC=CN=C2C=C1/C=C/3\C(=O)NC(=O)S3
Summary of the method: as §1

[6] = compound: C1=CC=C(C=C1)C2=NC(=C(N2)C3=CC=NC=C3)C4=CC(=C(C=C4)Cl)O
Summary of the method: as §1

[7] = compound: C1=CC=C2C(=C1)C3=NNC4=CC=CC(=C43)C2=O
Summary of the method: as §1

[8] = compound: C1CCN(C1)C(=O)NC2=CC=CC(=C2)NC3=NC=C(C(=N3)NCCC4=CN=CN4)Br
Summary of the method: as §1

[9] = compound: C1CN(CCC1(CC2=CC=C(C=C2)Cl)N)C3=NC=NC4=C3C=CN4
Summary of the method: as §1

IRAK-1-4 Inhibitor I = compound: C1COCCN1CCN2C3=CC=CC=C3N=C2NC(=O)C4=CC(=CC=C4)[N+](=O)[O-] [IRAK-1-4 Inhibitor I]
Summary of the method: as §1

ibrutinib = compound: C=CC(=O)N1CCC[C@@H](n2nc(-c3ccc(Oc4ccccc4)cc3)c3c(N)ncnc32)C1 [ibrutinib]
Summary of the method: as §1

[10] = compound: CC(=O)c1cnc2ccc(-c3cc(Cl)c(O)c(Cl)c3)nc2c1N[C@H]1CC[C@H](CN(C)C)CC1
Summary of the method: as §1

ralimetinib = compound: CC(C)(C)Cn1c(N)nc2ccc(-c3[nH]c(C(C)(C)C)nc3-c3ccc(F)cc3)nc21 [ralimetinib]
Summary of the method: as §1

[11] = compound: CC(C)(O)CC(=O)NCCn1ccc2ncnc(Nc3ccc(Oc4cccc(C(F)(F)F)c4)c(Cl)c3)c21
Summary of the method: as §1

[12] = compound: CC(C)C1=C2N=C(C=C(N2N=C1)NCC3=CC=CC=C3)NCCCCCCN
Summary of the method: as §1

[13] = compound: CC(C)C[C@@H](C=O)NC(=O)[C@H](CC(C)C)NC(=O)[C@H](CC(C)C)NC(=O)OCc1ccccc1
Summary of the method: as §1

pinometostat = compound: CC(C)N(C[C@H]1O[C@@H](n2cnc3c(N)ncnc32)[C@H](O)[C@@H]1O)[C@H]1C[C@@H](CCc2nc3cc(C(C)(C)C)ccc3[nH]2)C1 [pinometostat]
Summary of the method: as §1

[14] = compound: CC1=C(C(CC(=O)N1)C2=CC=C(C=C2)C(F)(F)F)C(=O)NC3=C(C=C4C(=C3)C=NN4)F
Summary of the method: as §1

[15] = compound: CC1=C(C2=C(C=C1)C(=O)C3=CC=CC=C3N2CCCN)C
Summary of the method: as §1

UniProt Q92536, sequence (Q92536 whole entry, looked up): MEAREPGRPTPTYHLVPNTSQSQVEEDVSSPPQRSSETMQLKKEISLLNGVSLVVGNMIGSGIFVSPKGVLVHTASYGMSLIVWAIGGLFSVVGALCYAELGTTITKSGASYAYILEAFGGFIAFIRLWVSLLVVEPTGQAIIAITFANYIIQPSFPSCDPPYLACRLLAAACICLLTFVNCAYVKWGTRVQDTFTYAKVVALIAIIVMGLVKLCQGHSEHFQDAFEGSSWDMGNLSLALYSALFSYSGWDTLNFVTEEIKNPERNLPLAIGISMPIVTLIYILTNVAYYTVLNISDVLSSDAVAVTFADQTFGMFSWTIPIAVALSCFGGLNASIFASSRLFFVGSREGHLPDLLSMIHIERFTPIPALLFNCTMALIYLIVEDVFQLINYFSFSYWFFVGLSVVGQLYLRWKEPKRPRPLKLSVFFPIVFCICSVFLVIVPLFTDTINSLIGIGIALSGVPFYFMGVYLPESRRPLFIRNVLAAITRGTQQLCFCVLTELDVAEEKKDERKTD
UniProt O75494, sequence (O75494 whole entry, looked up): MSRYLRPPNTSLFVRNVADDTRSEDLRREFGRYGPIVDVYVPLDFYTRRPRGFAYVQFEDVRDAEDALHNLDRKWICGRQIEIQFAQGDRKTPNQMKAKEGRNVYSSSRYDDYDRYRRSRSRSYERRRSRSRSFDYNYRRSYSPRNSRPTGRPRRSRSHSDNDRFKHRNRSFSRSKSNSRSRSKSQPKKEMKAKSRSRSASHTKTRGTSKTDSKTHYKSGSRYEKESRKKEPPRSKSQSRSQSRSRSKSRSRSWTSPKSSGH
UniProt P42229, sequence (P42229 whole entry, looked up): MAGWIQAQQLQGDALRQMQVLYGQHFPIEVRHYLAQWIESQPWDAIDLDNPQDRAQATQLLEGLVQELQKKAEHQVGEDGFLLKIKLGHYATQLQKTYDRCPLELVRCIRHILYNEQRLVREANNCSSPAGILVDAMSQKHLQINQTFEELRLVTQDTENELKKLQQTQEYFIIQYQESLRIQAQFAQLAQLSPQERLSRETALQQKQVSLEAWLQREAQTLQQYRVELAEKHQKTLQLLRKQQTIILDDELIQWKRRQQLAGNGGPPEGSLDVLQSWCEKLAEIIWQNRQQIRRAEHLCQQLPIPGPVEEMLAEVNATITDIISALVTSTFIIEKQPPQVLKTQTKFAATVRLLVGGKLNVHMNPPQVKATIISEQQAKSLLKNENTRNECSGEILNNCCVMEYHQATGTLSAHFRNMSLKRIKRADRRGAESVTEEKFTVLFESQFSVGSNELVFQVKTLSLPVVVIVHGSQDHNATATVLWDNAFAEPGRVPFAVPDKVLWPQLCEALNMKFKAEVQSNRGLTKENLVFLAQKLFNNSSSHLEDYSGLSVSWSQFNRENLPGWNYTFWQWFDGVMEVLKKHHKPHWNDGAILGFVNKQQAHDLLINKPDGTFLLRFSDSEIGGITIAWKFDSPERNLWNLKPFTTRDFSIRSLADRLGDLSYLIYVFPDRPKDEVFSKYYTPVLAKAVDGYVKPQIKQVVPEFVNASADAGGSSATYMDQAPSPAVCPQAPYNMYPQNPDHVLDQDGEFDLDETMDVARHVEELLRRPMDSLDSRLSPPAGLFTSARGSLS
UniProt Q16385, sequence (Q16385 whole entry, looked up): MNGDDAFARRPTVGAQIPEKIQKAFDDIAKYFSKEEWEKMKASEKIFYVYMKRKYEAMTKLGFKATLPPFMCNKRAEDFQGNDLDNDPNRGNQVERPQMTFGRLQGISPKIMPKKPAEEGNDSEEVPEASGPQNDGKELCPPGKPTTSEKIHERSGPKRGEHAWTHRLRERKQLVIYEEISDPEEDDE
UniProt P31641, sequence (P31641 whole entry, looked up): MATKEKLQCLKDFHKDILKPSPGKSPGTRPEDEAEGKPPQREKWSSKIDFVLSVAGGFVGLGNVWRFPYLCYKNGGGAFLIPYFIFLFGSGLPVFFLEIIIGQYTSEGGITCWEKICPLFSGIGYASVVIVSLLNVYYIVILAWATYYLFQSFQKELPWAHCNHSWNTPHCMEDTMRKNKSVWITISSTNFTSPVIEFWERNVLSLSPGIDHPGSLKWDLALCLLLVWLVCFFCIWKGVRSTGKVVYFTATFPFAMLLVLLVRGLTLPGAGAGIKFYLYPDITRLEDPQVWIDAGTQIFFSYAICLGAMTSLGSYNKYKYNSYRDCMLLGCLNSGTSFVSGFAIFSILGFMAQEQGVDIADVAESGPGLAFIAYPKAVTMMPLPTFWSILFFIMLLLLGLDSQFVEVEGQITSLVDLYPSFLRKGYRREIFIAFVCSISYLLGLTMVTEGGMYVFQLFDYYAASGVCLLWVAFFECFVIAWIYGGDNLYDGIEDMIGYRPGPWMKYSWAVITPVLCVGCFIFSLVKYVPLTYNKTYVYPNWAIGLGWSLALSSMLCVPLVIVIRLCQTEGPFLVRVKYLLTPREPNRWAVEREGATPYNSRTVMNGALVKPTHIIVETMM
UniProt Q96JI7, sequence (Q96JI7 whole entry, looked up): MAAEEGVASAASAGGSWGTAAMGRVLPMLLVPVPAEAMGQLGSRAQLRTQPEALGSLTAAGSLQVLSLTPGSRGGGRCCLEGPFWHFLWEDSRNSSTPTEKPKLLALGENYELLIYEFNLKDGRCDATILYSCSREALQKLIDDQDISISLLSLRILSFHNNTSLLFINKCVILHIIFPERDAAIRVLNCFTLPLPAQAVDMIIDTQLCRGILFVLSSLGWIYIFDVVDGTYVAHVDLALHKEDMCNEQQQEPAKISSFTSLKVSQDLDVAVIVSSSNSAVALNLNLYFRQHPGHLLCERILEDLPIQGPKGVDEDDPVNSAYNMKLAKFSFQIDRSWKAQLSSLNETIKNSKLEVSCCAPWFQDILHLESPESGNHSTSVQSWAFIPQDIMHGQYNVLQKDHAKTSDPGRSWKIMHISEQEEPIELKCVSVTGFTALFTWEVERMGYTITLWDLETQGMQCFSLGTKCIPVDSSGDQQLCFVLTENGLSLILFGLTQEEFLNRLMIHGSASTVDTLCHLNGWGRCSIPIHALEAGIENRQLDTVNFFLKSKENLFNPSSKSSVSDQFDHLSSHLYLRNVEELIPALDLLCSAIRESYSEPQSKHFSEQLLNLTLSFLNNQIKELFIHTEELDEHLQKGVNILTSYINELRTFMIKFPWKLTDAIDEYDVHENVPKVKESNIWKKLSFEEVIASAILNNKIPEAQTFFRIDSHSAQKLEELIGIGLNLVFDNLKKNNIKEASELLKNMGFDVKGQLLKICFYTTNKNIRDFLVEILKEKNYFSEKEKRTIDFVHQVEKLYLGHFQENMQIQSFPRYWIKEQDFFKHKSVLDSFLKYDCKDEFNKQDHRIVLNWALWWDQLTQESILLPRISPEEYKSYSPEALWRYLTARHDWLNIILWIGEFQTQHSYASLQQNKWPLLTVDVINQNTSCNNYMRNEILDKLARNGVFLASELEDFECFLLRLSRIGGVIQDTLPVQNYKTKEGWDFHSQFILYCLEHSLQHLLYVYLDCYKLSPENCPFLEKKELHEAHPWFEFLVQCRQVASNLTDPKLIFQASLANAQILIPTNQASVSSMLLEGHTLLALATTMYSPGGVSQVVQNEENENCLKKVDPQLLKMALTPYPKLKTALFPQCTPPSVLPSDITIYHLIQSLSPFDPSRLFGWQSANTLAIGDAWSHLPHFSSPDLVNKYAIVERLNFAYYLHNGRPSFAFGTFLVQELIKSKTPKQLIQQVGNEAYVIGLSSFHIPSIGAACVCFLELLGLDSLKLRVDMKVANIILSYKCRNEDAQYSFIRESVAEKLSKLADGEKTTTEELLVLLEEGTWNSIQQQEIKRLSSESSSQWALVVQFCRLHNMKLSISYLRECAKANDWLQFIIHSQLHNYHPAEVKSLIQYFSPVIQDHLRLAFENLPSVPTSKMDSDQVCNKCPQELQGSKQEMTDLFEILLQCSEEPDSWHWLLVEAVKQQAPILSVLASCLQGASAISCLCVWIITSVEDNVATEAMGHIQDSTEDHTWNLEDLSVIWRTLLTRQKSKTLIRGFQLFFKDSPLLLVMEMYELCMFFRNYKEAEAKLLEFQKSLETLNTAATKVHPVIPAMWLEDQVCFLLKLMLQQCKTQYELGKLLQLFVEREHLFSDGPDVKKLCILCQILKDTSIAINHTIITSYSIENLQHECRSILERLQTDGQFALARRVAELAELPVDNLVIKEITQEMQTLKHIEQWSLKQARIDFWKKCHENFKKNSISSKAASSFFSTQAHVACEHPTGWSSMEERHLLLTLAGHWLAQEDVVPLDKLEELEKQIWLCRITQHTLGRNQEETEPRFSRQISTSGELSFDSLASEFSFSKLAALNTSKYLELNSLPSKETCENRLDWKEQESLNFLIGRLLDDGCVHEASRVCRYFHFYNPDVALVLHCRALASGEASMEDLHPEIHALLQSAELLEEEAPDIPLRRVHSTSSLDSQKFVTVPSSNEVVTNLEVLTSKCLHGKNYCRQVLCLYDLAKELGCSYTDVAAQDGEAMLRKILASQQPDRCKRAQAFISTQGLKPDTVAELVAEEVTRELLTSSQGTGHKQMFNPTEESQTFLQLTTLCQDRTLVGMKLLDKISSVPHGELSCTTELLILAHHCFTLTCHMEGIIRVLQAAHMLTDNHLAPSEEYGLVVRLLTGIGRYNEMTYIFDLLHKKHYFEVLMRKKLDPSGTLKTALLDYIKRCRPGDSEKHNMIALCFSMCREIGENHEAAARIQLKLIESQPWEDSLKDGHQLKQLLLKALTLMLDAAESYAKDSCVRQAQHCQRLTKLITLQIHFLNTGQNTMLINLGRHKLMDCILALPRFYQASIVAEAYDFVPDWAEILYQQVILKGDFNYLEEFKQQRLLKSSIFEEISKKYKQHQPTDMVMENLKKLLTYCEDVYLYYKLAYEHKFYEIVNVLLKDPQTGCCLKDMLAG
UniProt Q15005, sequence (Q15005 whole entry, looked up): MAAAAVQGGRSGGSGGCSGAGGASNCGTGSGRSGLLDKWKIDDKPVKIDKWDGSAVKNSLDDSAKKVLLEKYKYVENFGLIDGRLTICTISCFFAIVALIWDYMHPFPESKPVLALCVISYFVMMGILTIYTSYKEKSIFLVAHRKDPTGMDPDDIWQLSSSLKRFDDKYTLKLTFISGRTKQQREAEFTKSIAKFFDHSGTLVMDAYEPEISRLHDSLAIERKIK

| Target | log2 fold change (erlotinib) | log2 fold change [1] | log2 fold change [2] | log2 fold change [3] | log2 fold change [4] | log2 fold change [5] | log2 fold change [6] | log2 fold change [7] | log2 fold change [8] | log2 fold change [9] | log2 fold change (IRAK-1-4 Inhibitor I) | log2 fold change (ibrutinib) | log2 fold change [10] | log2 fold change (ralimetinib) | log2 fold change [11] | log2 fold change [12] | log2 fold change [13] | log2 fold change (pinometostat) | log2 fold change [14] | log2 fold change [15] |
| --- | --- | --- | --- | --- | --- | --- | --- | --- | --- | --- | --- | --- | --- | --- | --- | --- | --- | --- | --- | --- |
| TMBIM6 isoform 2 (UniProt P55061) | -0.019 | 0.029 | 0.051 | -0.062 | 0.067 | 0.076 | 0.019 | -0.07 | 0.026 | -0.01 | 0.023 | 0.001 | 0.004 | -0.208 | -0.437 (active) | -0.521 (active) | 0.135 | 0.017 | 0.003 | -0.075 |
| TANGO6 (UniProt Q9C0B7) | 0.208 | 0.032 | -0.003 | -0.026 | -0.001 | 0.057 | 0.025 | -0.056 | -0.026 | 0 | -0.117 | -0.077 | 0.052 | 0.197 | -0.153 | -0.098 | -0.068 | 0 | 0.013 | 0.006 |
| TBC1D9B (UniProt Q66K14) | 0.07 | 0.001 | -0.087 | 0.072 | 0.151 | -0.092 | -0.011 | 0.021 | -0.055 | -0.058 | 0.038 | 0.079 | -0.075 | 0.071 | 0.103 | -0.133 | 0.032 | 0.051 | 0.02 | -0.042 |
| TJP1 (UniProt Q07157) | 0.095 | 0.072 | 0.022 | -0.015 | 0.013 | -0.135 | 0.003 | -0.029 | -0.03 | -0.035 | -0.033 | 0.03 | -0.443 (active) | 0.028 | -0.02 | -0.003 | 0.014 | 0.037 | 0.007 | 0.034 |
| STK39 (UniProt Q9UEW8) | 0.064 | 0.07 | 0.038 | -0.096 | 0.035 | 0.06 | 0.034 | 0.019 | 0.014 | -0.025 | 0.048 | -0.006 | -0.3 (active) | 0.022 | -0.09 | -0.124 | -0.018 | -0.02 | 0.013 | 0.007 |
| STAT5A (UniProt P42229) | 0.033 | 0.173 | 0.035 | 0.048 | 0.083 | 0.01 | 0.06 | -0.026 | -0.077 | -0.028 | -0.116 | -0.088 | -0.164 | 0.046 | 0.019 | -0.053 | 0.006 | 0.033 | -0.002 | -0.009 |
| SLC7A6 (UniProt Q92536) | -0.051 | 0.232 | -0.161 | 0.026 | -0.001 | 0.034 | 0.008 | -0.033 | -0.004 | 0.135 | -0.03 | -0.032 | -0.037 | -0.02 | -0.301 | 0.142 | 0.006 | -0.068 | 0.025 | -0.02 |
| SLC6A6 (UniProt P31641) | 0.001 | 0.013 | 0.123 | -0.005 | 0.003 | 0.055 | 0.007 | -0.054 | 0.087 | 0.083 | -0.025 | 0.036 | -0.045 | -0.186 | -0.033 | 0.107 | 0.101 | -0.071 | -0.025 | -0.181 |
| SPAG9 (UniProt O60271) | 0.018 | -0.025 | 0.034 | -0.016 | 0.028 | 0.039 | -0.016 | -0.012 | 0.015 | -0.009 | -0.003 | -0.003 | 0.022 | 0 | -0.045 | -0.219 (active) | 0.016 | 0.028 | 0.011 | -0.004 |
| SSX2 (UniProt Q16385) | -0.068 | -0.078 | -0.023 | 0.038 | 0.175 | 0.044 | -0.032 | -0.035 | -0.022 | -0.004 | -0.038 | -0.004 | -0.006 | -0.03 | 0.022 | -0.044 | 0.123 | -0.065 | 0.021 | -1.33 (active) |
| SPTBN4 (UniProt Q9H254) | 0.29 | 0 | -0.045 | 0.078 | 0.066 | -0.027 | 0.035 | 0.061 | 0.066 | -0.05 | -0.008 | 0.1 | -0.06 | -0.032 | -0.025 | -0.671 (active) | -0.07 | -0.007 | 0.024 | -0.016 |
| SPG11 (UniProt Q96JI7) | 0.586 | 0.148 | -0.089 | -0.084 | 0.128 | -0.108 | -0.275 | -0.073 | 0.405 | -0.002 | -0.027 | 0.128 | -0.065 | -0.151 | 0.103 | 0.051 | 0.405 | 0.035 | 0.03 | 0.097 |
| SRSF10 (UniProt O75494) | 0.004 | -0.284 | -0.701 (active) | 0.035 | -0.044 | 0.048 | -0.148 | -0.022 | 0.063 | -0.135 | -0.179 | 0.07 | -0.047 | 0.185 | 0.218 | 0.002 | 0.102 | 0.418 | 0.205 | -0.396 |
| STARD9 (UniProt Q9P2P6) | 0.026 | 0.117 | -0.089 | 0.119 | 0.06 | 0 | -0.131 | 0.005 | -0.003 | -0.099 | -0.121 | 0.161 | 0.091 | 0.068 | -0.156 | -0.066 | 0.085 | 0.083 | -0.053 | -0.07 |
| SLC29A3 (UniProt Q9BZD2) | 0.155 | 0.024 | 0.028 | 0.043 | 0.042 | 0.098 | 0.064 | 0 | 0.074 | 0.052 | 0.01 | 0.064 | 0.04 | -0.025 | 0.088 | -0.283 | 0.011 | 0.02 | -0.046 | -0.148 |
| SPCS2 (UniProt Q15005) | -0.022 | 0.015 | 0.077 | -0.043 | 0.011 | 0.029 | -0.004 | -0.08 | -0.005 | 0.001 | -0.014 | -0.037 | -0.039 | -0.047 | -0.016 | -0.01 | -0.058 | -0.062 | -0.033 | 0.002 |
